# A3A deaminase = human APOBEC3A DNA deaminase inhibition; recombinant A3A, FAM/TAMRA ssDNA deamination fluorescence; 0.41% of 330,000 active; inhibition, % at 20 µM;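 active means at least 40% inhibition at 20 µM here, with at most 30% in a related deaminase screen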;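 further: plate controls were A3A with DMSO for no effect and wells lacking A3A enzyme for full effect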
# CendR NRP1 mod = modulators of CendR peptide binding to human neuropilin-1; O14786; FAM-RPARPAR peptide binding to NRP-1, fluorescence polarization; inhibition, % at 25 µM; 0.85% of 360,000 active; AID 602438;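 active means inhibition or corrected inhibition above about 18%, plus a signal ratio from 0.5 to 1.5, limit read from the data, passing the limit was not always enough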
# ADAM17 inh = inhibitors of human ADAM17; P78536; inhibition, % at 6.95 µM; 0.83% of 370,000 active; recombinant ADAM17, EDANS/DABCYL FRET peptide cleavage;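 active means inhibition above the mean of compounds lying between control limits plus 3 SD, set per campaign, cut at about 8.5% in these data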;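 further: 0% = DMSO-only wells as the low control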
# APOBEC3G inh = blocks human APOBEC3G single-stranded DNA deamination. Q9HC16. recombinant A3G, ssDNA deamination FAM/TAMRA fluorescence. inhibition, % at 20 µM. 0.28% of 330,000 active. AID 493012;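 active means inhibition of at least 40% at 20 µM, with no more than 30% in the related APOBEC3A deaminase screen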;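 further: plate controls were DMSO wells with A3G for no effect and wells lacking A3G enzyme for full effect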
# ADAM10 inh = inhibitors of human ADAM10. AID 720582. O14672. 0.62% of 370,000 active. inhibition, % at 7 µM. recombinant ADAM10, EDANS/DABCYL FRET peptide cleavage, 3 h;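 active means inhibition above a per-campaign cutoff equal to the mean of compounds falling between control-based bounds plus 3 SD, cut at about 20% in these data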;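 further: 0% = DMSO wells while the 100% control is not disclosed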
# ADAM10 confirm = confirmation of inhibitors of human ADAM10 | shares compounds with ADAM10 inh | ADAM10 QFRET peptide cleavage, EDANS fluorescence | inhibition, % at 6.95 µM | 1% of 2,100 active;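 active means inhibition above about 20% chosen separately for each screening run, limit read from the data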;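 further: 0% = DMSO wells and 100% = marimastat wells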
# ADAM17 counter = ADAM17 inhibition, counter-screen for ADAM10 exosite hits; inhibition, % at 6.95 µM; 0.5% of 2,100 active; ADAM17 QFRET peptide cleavage, EDANS fluorescence; shares compounds with ADAM10 inh;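 active means mean triplicate inhibition above the solvent-only control wells' mean plus 3 SD, cut at about 12% in these data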;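 further: 0% = DMSO wells and 100% = marimastat wells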
# * marks the source's active call; other numbers are inactive results; / = not tested or not shown. A selection: hits, their analogues and other compounds. The true share with any hit is near 2.4%.
SMILES,A3A deaminase,CendR NRP1 mod,ADAM17 inh,APOBEC3G inh,ADAM10 inh,ADAM10 confirm,ADAM17 counter
CSc1ccccc1NC(=O)c1noc2c1CCC2,37,5,0,16,-2,/,/
COc1ccc(N2C(=O)N3[C@H](c4ccc(Br)cc4)[C@@H]4C(=O)N(C(C)(C)C)C(=O)[C@@H]4[C@]3(Cc3ccccc3)C2=O)cc1,-1,-2,7,-7,24*,4,1
Cc1ccccc1N1CCN(S(=O)(=O)c2ccc3c(c2)n(C)c(=O)c(=O)n3C)CC1,/,/,3,/,-2,/,/
CCCSC1=C(C#N)C(c2cccs2)C(C(=O)Nc2ccccc2)=C(C)N1 (centres undefined),-2,0,6,-6,28*,22*,7
COC(=O)c1ccc(Cn2nc(C)c([N+](=O)[O-])c2C)o1,-4,-13,-4,-9,0,/,/
CCc1nc2ccccc2c(C(=O)OCC(=O)Nc2cccc(S(=O)(=O)N3CCOCC3)c2)c1C,2,-4,5,0,22*,3,1
Oc1cccc(/C=N/N(Cc2ccccc2)c2ccccc2)c1,6,-6,9,-4,22*,13,5
Cc1cccc(-c2noc(CNC(=O)c3ccc4c(c3)OCO4)n2)c1,-1,-39,2,-6,23*,0,1
O=C(O)c1cccc(S(=O)(=O)Nc2ccc(O)c(Sc3nc4ccccc4s3)c2)c1,0,-17,-2,-2,1,/,/
COC(=O)C1CN(C2CC2)CCS(=O)(=O)N1Cc1cn(Cc2ccc(F)cc2)nn1 (centres undefined),/,/,-2,/,-2,/,/
COc1ccc(NS(=O)(=O)c2ccc(-n3nnc4ccccc43)c([N+](=O)[O-])c2)cc1,4,0,1,-2,7,/,/
Cc1ccccc1CN(c1ccc(C(=O)Nc2ccccc2C(=O)NCc2ccco2)cc1)S(C)(=O)=O,-5,9,8,-8,26*,20*,4
O=C1NC(Cc2ccc(O)cc2)c2nc3ccc(Br)cc3c(=O)n2-c2cc3ccccc3cc21 (centres undefined),/,9,2,/,9,/,/
C=CCN=C1NC(c2ccccc2C(F)(F)F)C(C(=O)OC)=C(C)N1Cc1cccc(C(F)(F)F)c1 (centres undefined),/,/,-2,/,0,/,/
Cc1ccc(S(=O)(=O)N2CCC(=O)N2)cc1,0,2,0,3,28*,12,1
COc1ccc2c(c1)[C@H]1[C@H](CO2)[C@H](c2ccccc2)[C@]2(C)C(=O)Nc3ccc(C)cc3C(=O)N12,1,4,0,-1,28*,10,3
COc1ccccc1/C=C1\SC(=S)N(CCC(=O)NNC(=O)c2ccccc2OC)C1=O,-1,-6,-1,0,7,/,/
COc1ccccc1N1CCN(C2CCCN(C(=O)CCC(=O)N(C)C)C2)CC1 (centres undefined),-5,3,-4,-6,-7,/,/
CCOc1cccc(C(=O)Nc2ccc(N(CC)CC)cc2)c1,-4,-4,-2,-4,27*,2,1
COc1ccc(-c2nc(CN3CCN(Cc4ccccc4)CC3)c(C)o2)cc1,-3,13,-2,-3,79*,2,1
CC(C)NC(=O)N(C)C[C@H]1OCc2cn(nn2)CCCC(=O)N([C@H](C)CO)C[C@@H]1C,/,/,-5,/,-15,/,/
CC(C)C[C@H](NC(=O)c1[nH]cnc1C(=O)N[C@H](C)c1ccccc1)C(=O)OC(C)(C)C,-2,17,9,-11,25*,4,2
CC1=NNC(=O)/C1=C\c1cn(-c2ccccc2)nc1-c1ccccc1,/,-2,16*,/,24*,6,2
CCOC(=O)c1c(N)sc(C(O)(C(F)(F)F)C(F)(F)F)c1-c1ccc(F)cc1,-2,10,11*,-6,24*,6,2
CS(=O)(=O)c1ccc(NC(=O)CCCc2nc3ccccc3c(=O)[nH]2)cc1,10,-1,-4,-2,-7,/,/
SMILES,A3A deaminase,CendR NRP1 mod,ADAM17 inh,APOBEC3G inh,ADAM10 inh,ADAM10 confirm,ADAM17 counter
O=C(Nc1ccc([N+](=O)[O-])cc1)N1CCc2ccccc2C1,1,10,7,-5,22*,-1,0
Cc1cc(SCC(=O)N/N=C/c2ccc(O)c(O)c2)c(C)cc1Br,-1,-6,4,-4,29*,6,2
COc1ccc(/C=N/NC(=O)c2ccn[nH]2)cc1COc1ccc(Cl)cc1,-4,-4,7,-3,20*,5,3
O=C(Cc1c[nH]c2ccccc12)Nc1ccc(Nc2cccnc2)cc1,/,/,-1,/,-7,/,/
CCS(=O)(=O)c1ccc2oc(Nc3ccc(C(C)(C)C)cc3)nc2c1,2,-6,6,-4,24*,1,0
C/C(=N\NC(=O)c1c[nH]c2ccccc12)c1ccc(C)s1,0,2,0,-2,7,/,/
O=C1[C@H]2[C@@H](c3ccc(F)cc3)N3C(=O)N(c4ccccc4)C(=O)[C@@]3(Cc3ccccc3)[C@H]2C(=O)N1C1CCCCC1,3,0,7,7,24*,1,1
Cc1nn(C)c(C(=O)N/N=C/c2cccc(Oc3ccccc3)c2)c1Br,-1,1,1,2,24*,3,1
FC(F)C(F)(F)C(F)(F)C(F)(F)c1cc(-c2ccccc2)n[nH]1,6,-177,6,-1,23*,-1,1
CC(C)C1C(=O)N(Cc2cn(CCC3OCCO3)nn2)CCS(=O)(=O)N1Cc1ccc(-c2ccccc2)cc1 (centres undefined),/,-5,7,/,12,/,/
CC(C)CCNC(=O)c1onc(CSc2ccccn2)c1C(=O)NCCC(C)C,0,3,6,-11,20*,4,1
COc1cc(/C=C2\SC(=S)N(CCC(=O)Nc3cccc(O)c3)C2=O)cc(OC)c1OC,-7,-6,6,-9,21*,5,2
C(=C\c1ccccc1)/C=N/Nc1nc2ccccc2s1,-2,15,4,-4,26*,23*,8
COc1ccccc1NS(=O)(=O)c1cccc(NC(=O)Nc2cccc(Cl)c2)c1,-3,-2,9,-1,31*,11,4
CCn1c(/C=C/Nc2ccccc2)[n+](CC)c2cc(Cl)c(Cl)cc21,30,-9,1,7,-5,/,/
O=C1OC(c2ccc(O)cc2)(c2ccc(O)cc2)c2ccccc21,1,-7,-1,2,-8,/,/
